High-throughput results: PubChem BioAssay, several laboratories
An excerpt weighted towards active compounds, which were near 2.4% of everything screened.
TLR9-MyD88 inh = inhibitors of TLR9-MyD88 association in cells, primary screen, cell-based, CHO, BLA complementation, fluorescence; AID 504734, 2011; inhibition, % at 4.98 µM; 340,000 compounds, 0.21% hits; CCF4 FRET ratio; Toll-like receptor 9 (Homo sapiens) + Myeloid differentiation primary response protein …;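 active = inhibition above the mean over all tested compounds plus 3 SD, cut at about 21% in these data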
HSF-1 act = HSF-1 activators, primary screen, NIH3T3-HGL cells, MG132 stress, luminescence, single point; NIH3T3-HGL HSF-1 luciferase reporter, 8 h; 100% = twice DMSO control signal; activation, % at 9 µM; 300,000 compounds, 1.7% hits; AID 504408, 2011;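 active = mean replicate activation of at least 50% with a set share of replicates each reaching 50%; inconclusive = only one of those two conditions met; inactive = mean below 50% and too few replicates reaching it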
HSF1 inh = HSF1 inhibitors in luciferase reporter cells, primary screen, cell-based, NIH3T3, luminescence; 300,000 compounds, 0.77% hits; NIH3T3-HGL HSE-luciferase, MG132-induced, luminescence 8 h; stronger effect = lower value; activity change, negative = inhibition, % at 7.5 µM (by protocol);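 active = more than half of replicate wells show activity change below -50%, luminescence cut by over half; inconclusive = some wells, but at most half, below -50%; inactive = no replicate well below -50%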;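 note: luciferase reports HSF-1 transcriptional activity via heat shock element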
TLR4-MyD88 BLA = inhibitors of TLR4-MyD88 association in cells, primary screen, cell-based, HeLa CL3-4, BLA complementation, FRET ratio; inhibition, % at 8.4 µM; 200,000 compounds, 0.18% hits; Toll-like receptor 4 (Homo sapiens) + Myeloid differentiation primary response protein …; AID 861, 2007; HeLa CL3-4 TLR4/MyD88 BLA complementation; in the data active = inhibition above about 25%
NOD2-RIPK2 inh = NOD2-RIPK2 binding disruptors in cells, primary screen, fluorescence, CHO cells, BLA complementation. Receptor-interacting serine/threonine-protein kinase 2 (Homo sapiens), O43353. CCF4 ratio. inhibition, % at 4.98 µM. 360,000 compounds, 0.38% hits; in the data active = inhibition above about 21%
Target sequence (O43353 whole entry, looked up): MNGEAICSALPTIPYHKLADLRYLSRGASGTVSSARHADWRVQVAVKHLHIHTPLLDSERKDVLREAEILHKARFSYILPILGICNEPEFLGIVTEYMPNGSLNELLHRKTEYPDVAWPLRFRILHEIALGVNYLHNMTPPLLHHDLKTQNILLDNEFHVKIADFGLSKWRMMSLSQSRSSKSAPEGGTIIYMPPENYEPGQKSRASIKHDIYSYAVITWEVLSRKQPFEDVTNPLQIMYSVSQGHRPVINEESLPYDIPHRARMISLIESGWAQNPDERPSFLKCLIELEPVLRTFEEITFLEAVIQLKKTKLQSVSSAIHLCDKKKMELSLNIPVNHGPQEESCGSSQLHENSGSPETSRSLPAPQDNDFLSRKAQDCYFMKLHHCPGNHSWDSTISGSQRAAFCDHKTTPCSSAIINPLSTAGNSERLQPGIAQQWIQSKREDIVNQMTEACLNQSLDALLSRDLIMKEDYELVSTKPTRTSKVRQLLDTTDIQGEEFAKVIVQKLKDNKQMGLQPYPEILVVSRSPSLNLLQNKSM
TLR4-MyD88 conf = TLR4-MyD88 association inhibitors, retest, confirmation, cell-based, HeLa CL3-4, BLA complementation, FRET ratio. AID 941, 2007. CCF4 FRET ratio. 350 compounds, 50% hits. shares compounds with TLR4-MyD88 BLA. inhibition, % at 8.4 µM;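 active = mean inhibition across three repeat runs above about 25% carried over from the earlier screen, limit read from the data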
BLA inhibitor ct = inhibits beta-lactamase activity, counter-screen to TLR4-MyD88 binding inhibitors | shares compounds with TLR4-MyD88 BLA | 350 compounds, 63% hits | HeLa BLA reporter, CCF4 FRET ratio | inhibition, % at 8.4 µM;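 active = mean inhibition over three repeats above about 26% taken from the earlier screen, limit read from the data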;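 note: HeLa cells stably expressing beta-lactamase reporter as counterscreen for TLR4-MyD88 inhibitors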
A number is an active result; n = inactive; u = inconclusive; x = no result given.

SMILES	TLR9-MyD88 inh	HSF-1 act	HSF1 inh	TLR4-MyD88 BLA	NOD2-RIPK2 inh	TLR4-MyD88 conf	BLA inhibitor ct
CCOC(=O)c1c(C)nc2c(C#N)cnn2c1C	n	n	n	25.4	n	n	n
COc1ccc(-c2c3c(nc4sc(C(=O)Nc5ccccc5)c(N)c24)CCC3)cc1	n	n	n	25.3	n	36.0	57.7
CC(=O)C1=C(C)NC(SCC(=O)c2ccc(-c3ccccc3)cc2)=C(C#N)C1c1cccnc1 (centres undefined)	x	x	x	30.6	x	n	35.5
CN(C)CCCNC(=O)C[C@H]1C[C@H](C(=O)N2CCCCC2)[C@@]2(C)c3[nH]c4cc(CCC(=O)N(C)C)ccc4c3CCN2C1=O	n	x	x	x	n	x	x
CN(c1ccccc1)S(=O)(=O)c1cc(C(=O)NCCCn2ccnc2)ccc1Cl	n	x	x	x	n	x	x
CCOC(=O)c1ccoc1CSCc1ccc(C(=O)OC)o1	n	n	n	26.8	n	n	n
COc1ccc(NC(=O)NC2(C(=O)N3CCCCC3)CCCCC2)cc1	n	n	n	x	n	x	x
O=C(Sc1cccc2cccnc12)c1ccc(F)cc1	x	x	x	28.7	x	26.4	39.9
COc1ccc(N2Cc3ccc(C(=O)N/N=C\c4ccc(O)cc4O)cc3C2)cc1	x	n	n	x	x	x	x
COc1ccc(-c2nnc(SCc3ccccc3F)o2)cc1OC	n	n	n	n	n	x	x
CCC(C)NC(=O)CC(c1ccc(OC)cc1)n1cccc1 (centres undefined)	n	n	n	n	n	x	x
C#CCOCCOCCOCCNc1nc(N2CCN(C(=O)Cn3cc(CC(C)O)nn3)CC2)nc(N2CCN(C(=O)[C@H](CCCCN)n3cc(CC(C)O)nn3)CC2)n1 (some centres undefined)	n	x	x	x	n	x	x
CCc1ccc(NC(=O)CSc2nnc(CNC(=O)c3cccs3)o2)cc1	n	n	n	x	n	x	x
CC(=O)Oc1ccc2c(c1)Oc1cc(OC(C)=O)ccc1C21OC(=O)c2ccccc21	70.5	x	x	63.4	75.8	70.4	93.4
COC(=O)c1ccc(-n2c(C)cc(C(=O)CCl)c2C)cc1	n	n	n	25.5	n	n	n
O=C(Nc1ccc2nsnc2c1)N1CCCCC1	n	n	n	n	n	x	x
COc1ccc(-n2c(-c3ccc(Br)cc3)c[n+]3c2CCc2ccccc2-3)cc1	n	n	n	26.5	n	25.5	n
O=C1C(Cl)=C(Nc2ccc(O)cc2)C(=O)c2ccccc21	n	n	n	x	n	x	x
O=c1c(Cl)c(Cl)cnn1Cc1ccc(F)cc1	n	n	n	26.7	n	n	n
NC(=O)C1CCN(CC(=O)Nc2ccc(S(=O)(=O)N3CCOCC3)cc2)CC1	n	n	n	x	n	x	x
Cc1ccc(C(=O)Nc2nc(C(N)C(C)C)cs2)cc1 (centres undefined)	x	x	x	x	n	x	x
c1ccc(-c2cn3nc(-c4ccccc4)c(-c4ccccc4)nc3n2)cc1	n	n	n	51.8	n	43.5	72.9
Cc1nn(-c2ccccn2)c2c1C(=O)CC(C)(C)C2N=[N+]=[N-] (centres undefined)	n	x	x	x	n	x	x
CN(C)S(=O)(=O)c1cccc(NC(=O)c2ccc3c(c2)OCCO3)c1	n	u	n	x	n	x	x
O=C1c2cccc3c(N4CCCCC4)ccc(c23)C(=O)N1c1ccc(O)cc1	n	n	n	31.0	n	30.1	47.7
CN(C)c1ccc(/C=C/C(O)=C2/C(=O)N(C)C3(C)CC2c2ccccc2O3)cc1 (centres undefined)	x	n	n	48.6	x	35.2	68.4
COc1ccc(S(=O)(=O)N2CCCC(C(=O)NCc3ccccn3)C2)cc1Cl (centres undefined)	n	n	n	26.2	n	n	n
CCOc1ccc(/C=C/C(=O)Oc2ccccc2)cc1	n	n	n	x	n	x	x
Cc1ccc(S(=O)(=O)N2CCN(CC(=O)N/N=C\c3ccc(Cl)c([N+](=O)[O-])c3)CC2)cc1	n	n	n	n	n	x	x
